Test results taken from PMC5700166.

Assays:
Test in all cases: protein-binding microarray (PBM); PBM: ~300 nM protein, 6 mM HEPES pH 7.8, 80 mM KCl, 0.5 mM EDTA, 0.5 mM EGTA, 6% glycerol, 35 ng/ul poly-dIdC, 1% milk, 1 h, room temperature; Ap Aiptasia and Nv Nematostella (sea anemones) / Co Capsaspora / Aq Amphimedon (sponge) / Dm Drosophila / Hu human; RHD is the Rel homology domain; high values mean tight binding
Details in all cases: dsDNA, one strand shown
[1] = target: T1, GST-Ap-NF-kB RHD (Exaiptasia pallida (Aiptasia), UniProt A0A913YAJ5 2-422)
T1 sequence: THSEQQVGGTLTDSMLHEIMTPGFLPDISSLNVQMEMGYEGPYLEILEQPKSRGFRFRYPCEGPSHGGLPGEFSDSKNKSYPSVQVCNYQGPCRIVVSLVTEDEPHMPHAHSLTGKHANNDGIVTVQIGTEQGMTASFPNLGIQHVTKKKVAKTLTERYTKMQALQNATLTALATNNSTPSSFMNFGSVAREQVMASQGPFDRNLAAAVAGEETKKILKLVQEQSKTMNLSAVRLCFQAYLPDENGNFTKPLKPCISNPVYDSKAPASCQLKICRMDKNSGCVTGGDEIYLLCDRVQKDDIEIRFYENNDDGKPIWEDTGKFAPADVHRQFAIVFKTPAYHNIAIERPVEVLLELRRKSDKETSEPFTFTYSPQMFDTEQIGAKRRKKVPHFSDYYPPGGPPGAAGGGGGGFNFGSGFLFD

[2] = target: T2, GST-Nv-NF-kB (Cys allele) (Nematostella vectensis, UniProt E5G601 2-411)
T2 sequence: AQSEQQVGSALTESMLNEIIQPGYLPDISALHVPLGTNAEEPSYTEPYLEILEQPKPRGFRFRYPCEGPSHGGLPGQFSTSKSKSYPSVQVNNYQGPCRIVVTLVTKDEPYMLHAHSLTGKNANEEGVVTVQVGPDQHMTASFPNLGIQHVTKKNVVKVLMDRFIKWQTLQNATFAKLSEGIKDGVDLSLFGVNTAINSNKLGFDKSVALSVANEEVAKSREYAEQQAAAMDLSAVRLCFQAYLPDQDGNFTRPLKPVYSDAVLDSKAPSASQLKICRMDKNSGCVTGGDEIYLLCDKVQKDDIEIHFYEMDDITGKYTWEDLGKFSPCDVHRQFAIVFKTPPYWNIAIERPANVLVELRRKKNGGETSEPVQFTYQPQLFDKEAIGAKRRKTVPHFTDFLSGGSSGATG

[3] = target: T3, GST-Co-NF-kB (Capsaspora owczarzaki, UniProt F1ARL5 200-546)
T3 sequence: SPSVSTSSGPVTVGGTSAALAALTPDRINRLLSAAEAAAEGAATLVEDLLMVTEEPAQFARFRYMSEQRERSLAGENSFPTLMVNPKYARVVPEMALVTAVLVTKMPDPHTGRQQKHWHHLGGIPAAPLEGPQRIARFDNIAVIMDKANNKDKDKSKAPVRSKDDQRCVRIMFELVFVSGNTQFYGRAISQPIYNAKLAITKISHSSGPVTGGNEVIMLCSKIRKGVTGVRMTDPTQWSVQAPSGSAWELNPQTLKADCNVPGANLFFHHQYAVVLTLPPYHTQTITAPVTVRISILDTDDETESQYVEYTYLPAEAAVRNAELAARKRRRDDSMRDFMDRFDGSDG

[4] = target: T4, GST-Dm-Relish (Drosophila melanogaster, UniProt Q94527 99-473)
T4 sequence: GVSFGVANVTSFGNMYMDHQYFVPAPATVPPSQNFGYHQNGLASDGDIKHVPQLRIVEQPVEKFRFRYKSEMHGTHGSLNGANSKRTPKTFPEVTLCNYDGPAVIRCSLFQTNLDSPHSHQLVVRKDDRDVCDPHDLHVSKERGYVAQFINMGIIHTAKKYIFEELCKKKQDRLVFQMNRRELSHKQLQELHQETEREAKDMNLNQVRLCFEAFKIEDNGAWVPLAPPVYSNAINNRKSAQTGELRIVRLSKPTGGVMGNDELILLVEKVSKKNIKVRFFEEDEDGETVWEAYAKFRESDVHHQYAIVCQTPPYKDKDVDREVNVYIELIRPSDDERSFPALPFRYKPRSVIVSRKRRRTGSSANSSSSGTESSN

[5] = target: T5, GST-Aq-NF-kB (Amphimedon queenslandica, UniProt A9Y5G7 2-389)
T5 sequence: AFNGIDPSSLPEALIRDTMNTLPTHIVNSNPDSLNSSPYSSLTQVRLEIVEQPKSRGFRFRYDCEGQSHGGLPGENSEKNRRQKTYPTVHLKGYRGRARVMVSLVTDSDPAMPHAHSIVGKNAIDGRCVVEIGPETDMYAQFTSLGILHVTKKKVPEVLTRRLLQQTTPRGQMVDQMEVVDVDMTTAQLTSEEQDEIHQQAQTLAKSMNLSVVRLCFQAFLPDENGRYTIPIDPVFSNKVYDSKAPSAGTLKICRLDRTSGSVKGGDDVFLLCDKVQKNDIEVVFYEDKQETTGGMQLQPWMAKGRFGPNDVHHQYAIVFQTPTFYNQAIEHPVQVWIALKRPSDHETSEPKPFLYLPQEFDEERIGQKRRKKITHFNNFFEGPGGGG

Sequence	binding signal [1] [z-score]	binding signal [2] [z-score]	binding signal [3] [z-score]	binding signal [4] [z-score]	binding signal [5] [z-score]
CCGATTAACATCAGATTCTCCCCTGATGTTAATCGGGTCTTGATTCGCTTGACGCTGCTG	5.2	5.25	6.76	1.92	4.43
CCGATTAACATCAGGGGTTCACCTGATGTTAATCGGGTCTTGATTCGCTTGACGCTGCTG	3.84	2.71	1.45	8.89	4.82
CCGATTAACATCAGGGAAAACACTGATGTTAATCGGGTCTTGATTCGCTTGACGCTGCTG	3.49	4.89	4.18	5.1	6.06
CCGATTAACATCAGGTATTCCCATGATGTTAATCGGGTCTTGATTCGCTTGACGCTGCTG	3.43	2.67	2.14	7.54	4.66
CCGATTAACATCAAATATACCCATGATGTTAATCGGGTCTTGATTCGCTTGACGCTGCTG	2.13	2.41	1.8	2.31	2.52
CCGATTAACATCAGGGGGTAAAATGATGTTAATCGGGTCTTGATTCGCTTGACGCTGCTG	4.43	4.2	8.57	3.24	4.16
CCGATTAACATCAGAACATTCCCTGATGTTAATCGGGTCTTGATTCGCTTGACGCTGCTG	2.94	4.14	2.6	1.97	5
CCGATTAACATCAGGGGAGAACCTGATGTTAATCGGGTCTTGATTCGCTTGACGCTGCTG	6.35	4.58	5.4	5.43	5.51
CCGATTAACATCAGGGAGGGTAATGATGTTAATCGGGTCTTGATTCGCTTGACGCTGCTG	2.31	2.15	1.71	1.12	2.39
CCGATTAACATCAGGGGGTTACATGATGTTAATCGGGTCTTGATTCGCTTGACGCTGCTG	6.46	4.25	3.27	6.42	4.89
CCGATTAACATCAGGGGAGTATATGATGTTAATCGGGTCTTGATTCGCTTGACGCTGCTG	4.78	3.81	4.7	2.18	3.95
CCGATTAACATCAGGAATACCCCTGATGTTAATCGGGTCTTGATTCGCTTGACGCTGCTG	6.59	6.44	4.14	6.46	6.92
CCGATTAACATCAAAGGAATCCCTGATGTTAATCGGGTCTTGATTCGCTTGACGCTGCTG	3.02	2.14	1.06	7.59	2.92
CCGATTAACATCAATGTCCCCCCTGATGTTAATCGGGTCTTGATTCGCTTGACGCTGCTG	5.26	4.79	8.35	3.82	4.85
CCGATTAACATCAATCACCCCCATGATGTTAATCGGGTCTTGATTCGCTTGACGCTGCTG	4.03	2.63	4.35	1.86	3.32
CCGATTAACATCAGGGGGTGTTATGATGTTAATCGGGTCTTGATTCGCTTGACGCTGCTG	4.69	4.31	3.42	4.34	5.4
CCGATTAACATCAGGGGACAACCTGATGTTAATCGGGTCTTGATTCGCTTGACGCTGCTG	4.96	4.76	3.44	3.96	5.18
CCGATTAACATCAGGACTGTCCCTGATGTTAATCGGGTCTTGATTCGCTTGACGCTGCTG	4.85	5.38	1.21	3.04	7.35
CCGATTAACATCACGGGAAGTCCTGATGTTAATCGGGTCTTGATTCGCTTGACGCTGCTG	2.98	3.06	1.33	7.73	6
CCGATTAACATCACTGTTTTCCCTGATGTTAATCGGGTCTTGATTCGCTTGACGCTGCTG	2.63	4.15	4.9	1.62	3.31
CCGATTAACATCACCAATTTCCCTGATGTTAATCGGGTCTTGATTCGCTTGACGCTGCTG	3.3	4.17	3.83	1.84	3.17
CCGATTAACATCAGATGTCCCCCTGATGTTAATCGGGTCTTGATTCGCTTGACGCTGCTG	6.05	5.16	5.82	2.8	4.73
CCGATTAACATCACGGGAATTTCTGATGTTAATCGGGTCTTGATTCGCTTGACGCTGCTG	5.46	7.5	5.53	5.6	6.28
CCGATTAACATCAGGGGGTGTACTGATGTTAATCGGGTCTTGATTCGCTTGACGCTGCTG	3.65	3.29	2.61	8.3	4.78
CCGATTAACATCAAAAACTCCCATGATGTTAATCGGGTCTTGATTCGCTTGACGCTGCTG	4.22	5.15	2.58	5.66	5.3
CCGATTAACATCAGGGGGGGTACTGATGTTAATCGGGTCTTGATTCGCTTGACGCTGCTG	5.04	3.45	4.54	5.04	4.67
CCGATTAACATCAAACCCCCCCATGATGTTAATCGGGTCTTGATTCGCTTGACGCTGCTG	6.35	4.78	5.7	6.81	5.02
